In PubChem BioAssay:
Where “and” joins values, the source holds several entries; their conditions need not be identical. Identical values can stand only once. Calls of active or inactive are those of the source. The rule behind the calls is not given here.

What follows are molecules tested against Pantothenate synthetase (Mycobacterium tuberculosis (strain ATCC 25618 / H37Rv)) (UniProt P9WIL5) (assay: Coupled enzyme confirmation of inhibitors against recombinant Mtb PanC (AID 375;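 note: 0% = full reaction with vehicle and 100% = no enzyme background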)). Conditions: coupled enzyme assay; at 10 µM, hits give high values.
Sequence of Pantothenate synthetase (Mycobacterium tuberculosis (strain ATCC 25618 / H37Rv)) (P9WIL5 whole entry, looked up): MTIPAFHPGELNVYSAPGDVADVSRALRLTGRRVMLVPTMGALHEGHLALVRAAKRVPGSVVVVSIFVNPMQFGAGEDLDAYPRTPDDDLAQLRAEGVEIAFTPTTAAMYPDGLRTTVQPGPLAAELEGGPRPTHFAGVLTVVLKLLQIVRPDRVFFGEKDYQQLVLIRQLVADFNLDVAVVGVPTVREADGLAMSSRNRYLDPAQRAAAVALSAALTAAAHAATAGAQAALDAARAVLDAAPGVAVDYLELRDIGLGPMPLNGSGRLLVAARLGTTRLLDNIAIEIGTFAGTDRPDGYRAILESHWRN

SMILES	inhibition
COc1ccccc1-n1nnnc1SCc1ccccc1	3% (inactive)
CC(C)(Oc1ccc(Cl)cc1)C(=O)NC1CCSC1=O (stereo not given)	0% (inactive)
Cc1sc2nc(SCC(=O)NCc3ccco3)n(CCc3ccccc3)c(=O)c2c1C	0% (inactive)
Cc1cccc(C2c3c(n(C)c(=O)n(C)c3=O)N=C3c4ccccc4C(=O)C32)c1 (stereo not given)	7% (inactive)
CCOC(=O)c1oc2cc(OCC(N)=O)ccc2c(=O)c1-c1ccc(OC)c(OC)c1	3% (inactive)
CC(NS(=O)(=O)c1ccc(F)cc1)C(c1cccs1)N1CCN(C)CC1 (stereo not given)	0% (inactive)
COc1ccc(C(=O)NCc2nnc(SC)n2C2CCCCC2)cc1	2% (inactive)
CCCCCCn1c(SCCCC)nc2c1c(=O)[nH]c(=O)n2C	4% (inactive)
CCOC(=O)c1[nH]c(C)c(C(=O)Nc2cc(OC)ccc2OC)c1C	0% (inactive)
C=CCOc1ccc(/C(CC)=N/O)c(OC)c1	0% (inactive)
COc1ccc(S(=O)(=O)Cc2ccc(C(=O)N3CCN(Cc4ccccc4)CC3)o2)cc1	0% (inactive)
COc1ccc(NC(=O)CSc2nc3c(c(=O)n2-c2ccccc2OC)SCC3)cc1	3% (inactive)
Cc1cc(C(=O)Cn2cncn2)c(C)n1CCc1ccc(F)cc1	1% (inactive)
O=[n+]1cc(-c2ccc(F)cc2)n([O-])c2c1CCC2	0% (inactive)
COC(=O)CNC(=O)c1c(C)cc(=O)oc1C	3% (inactive)
CCOc1ccc2[nH]c(=O)c(CN(CCOC)C(=O)N3CCOCC3)cc2c1	8% (inactive)
CC(=O)Nc1ccc(NC(=O)Cn2cnc3c(cnn3C(C)(C)C)c2=O)cc1	3% (inactive)
CCn1cc(C(=O)O)c(=O)c2cc(F)c(N3CCNCC3)cc21	0% (inactive)
c1ccc2c3nnc4n(c-3nc2c1)CCCS4	1% (inactive)
CCCc1nnc2n1N=C(c1ccc(-c3cc(Cl)ccc3Cl)o1)CS2	0% (inactive)

SMILES	inhibition
Cc1ccc(C2=Nc3ccccc3NC(C)(c3ccc(C)o3)C2)o1 (stereo not given)	0% (inactive)
COCCn1c(=O)[nH]c2cc(C(=O)NCc3cccnc3)ccc2c1=O	2% (inactive)
Nc1ccc(C(=O)O)c(O)c1	1% (inactive) and 0% (inactive)
Cc1ccc(SCC(=O)NCCN2C(=O)CSC2=O)c(C)c1	0% (inactive)
CCc1ccc2c(CN(CC)Cc3nc4ccccc4c(=O)[nH]3)cc(=O)oc2c1	0% (inactive)
CCOc1cccc(/C(O)=C2/C(=O)C(=O)N(CCN3CCOCC3)C2c2cccnc2)c1 (stereo not given)	0% (inactive)
COc1ccccc1NC(=O)N(Cc1ccco1)Cc1cc2cccc(C)c2[nH]c1=O	2% (inactive)
O=C(CN(Cc1ccc2c(c1)OCO2)C(=O)CNS(=O)(=O)c1ccccc1)NCc1ccco1	0% (inactive)
Cc1nc2ccccc2c2oc(C(=O)N3CCN(C(=O)c4ccco4)CC3)cc12	0% (inactive)
CC1(C)CC(=O)C(C(=O)CCCCC(=O)C2C(=O)CC(C)(C)CC2=O)C(=O)C1	0% (inactive)
O=C(Cn1nnc2c(cnn2-c2ccc(F)cc2)c1=O)c1ccccc1F	1% (inactive)
CCN1CCN(c2ncc(C(=O)N3CCN(c4ccccc4OC)CC3)c3ccccc23)CC1	3% (inactive)
CCOc1ccccc1-n1c(SCC(=O)NC2CCCC2)nnc1-c1ccoc1C	1% (inactive)
CCOC(=O)c1oc2ccccc2c1CSc1nnnn1-c1ccc(C)cc1	1% (inactive)
O=C(O)CC1=C(O)C(=O)N(c2ccccc2)C1c1ccccc1 (stereo not given)	0% (inactive)
Cc1ccnc(NC(=O)Nc2ccc(F)cc2)c1	0% (inactive)
COC(=O)c1sc(NC(=O)COc2ccccc2OC)nc1C	0% (inactive)
Cn1c(=O)cc(SCC(=O)N2CCOCC2)c2ccc(Cl)cc21	0% (inactive)
CCC(Oc1ccccc1)C(=O)Nc1ccccc1OC (stereo not given)	0% (inactive)
O=C(NCCN1CCOCC1)c1csc2c1CCCC2	0% (inactive)
